Experimental data published in PubChem BioAssay.
Activity calls are given as the source filed them.

Experiments:
[1] = small molecules captured by biotinylated probe aFSTL3 – biochemical, small-molecule microarray, fluorescence 635/667, stem cell growth factor project, primary screen (AID 1064); details: higher = more signal;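 further: measures binding of the biotinylated anti-FSTL3 antibody to printed compounds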
[2] = binders from COS7 lysate, DM2A8 probe, primary screen, torsin A project, cell lysate, small-molecule microarray, fluorescence 635/667 (AID 1065); details: higher = more signal, COS7 lysate expressing mutant human TOR1A
[3] = small molecules captured by biotinylated probe aFGF2 – biochemical, small-molecule microarray, fluorescence 635/667, stem cell growth factor project, primary screen (AID 1067); details: higher = more signal;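 further: measures binding of biotinylated aFGF2 protein to printed compounds on slides; z-score merges feature fluorescence and signal-to-noise across triplicate slides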
[4] = small molecules captured by biotinylated probe aFGF10 – biochemical, small-molecule microarray, fluorescence 635/667, stem cell growth factor project, primary screen (AID 1071); details: higher = more signal;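 further: score merges 667 nm spot intensity and signal to noise from triplicate slides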
[5] = target: Neurogenic locus notch homolog protein 2 (Homo sapiens) (UniProt Q04721); test: small molecules binding Notch2 protein – biochemical, small-molecule microarray, 635 nm fluorescence, stem cell growth factors, primary screen (AID 1073); details: higher = more signal
[6] = target: Pro-neuregulin-1, membrane-bound isoform (Homo sapiens) (UniProt Q02297); test: small molecules binding neuregulin-1 protein – biochemical, small-molecule microarray, fluorescence 635/667, psychiatric disease protein project, primary screen (AID 1075); details: NRG1 binding, 635 nm fluorescence, higher = more signal;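 further: score combines 667 nm spot fluorescence with signal to noise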
[7] = system: Neuregulin-1 EGF-like domain; test: small molecules binding NRG1 EGF domain – biochemical, small-molecule microarray, 635 nm fluorescence, primary screen (AID 1081); details: higher = more signal;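 further: binding of the protein to compounds printed on small-molecule microarray slides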
[8] = FRG1 expression reporter modulators in myotubes – cell-based, C2C12 myotubes, firefly/Renilla luciferase, luminescence, FRG1 inhibition for FSHD, primary screen (AID 1084); details: FRG1 promoter luciferase, higher = more signal, called active from +8 up or from −8 down
[9] = small molecules captured by biotinylated probe aFST – biochemical, small-molecule microarray, fluorescence 635/667, stem cell growth factor project, primary screen (AID 1086); details: higher = more signal;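 further: score merges 667 nm fluorescence with signal-to-noise of each printed compound spot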
[10] = binders of probe aHhip on microarray, primary screen, stem cell growth factor project, biochemical, small-molecule microarray, fluorescence 635/667 (AID 1087); details: higher = more signal;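 further: score merges spot fluorescence at 667nm with spot signal to noise ratio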
[11] = system: PRMT1 (protein arginine N-methyltransferase 1); test: small molecules binding arginine methyltransferase PRMT1 – biochemical, small-molecule microarray, 635 nm fluorescence, primary screen (AID 1088); details: higher = more signal;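 further: binding of Prmt1 protein to compounds spotted on small-molecule microarray slides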
[12] = growth effects on S. cerevisiae YJM789 – YJM789 clinical isolate, OD600, 24 h, basal, primary screen (AID 1089); details: higher = more signal, called active from +8 up or from −8 down;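 further: growth of clinical yeast isolate S. cerevisiae YJM 789 seeded 1000 cells per well; test concentration not given here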
[13] = S. pombe growth modifiers, basal conditions – strain 972, OD600, 24 h, no modulator, primary screen (AID 1090);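 further: basal condition with compound alone and no growth modifier present; test concentration not given here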; details: S. pombe 972 growth, higher = more signal, called active from +8 up or from −8 down
[14] = budding yeast growth modifiers under rapamycin – strain BY4716, OD600, 96 h, primary screen (AID 1091); further: test concentration not given here; details: S. cerevisiae BY4716 + rapamycin, higher = more signal, called active from +8 up or from −8 down
[15] = target: Torsin-1A-interacting protein 2 (Homo sapiens) (UniProt Q8NFQ8); test: small molecules binding lysate-expressed LULL1 – cell lysate, human LULL1 lysate, 635/667 nm fluorescence, primary screen (AID 1092); details: small-molecule microarray, hLULL1 lysate binding, 635 nm fluorescence; higher = more signal;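 further: probe is lysate of COS7 cells overexpressing human LULL1; score merges per-feature 667 nm fluorescence with signal-to-noise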
[16] = optical density change of DRC41 E. coli – strain DRC41, OD650, 24 h, E. coli filamentation project, primary screen (AID 1093);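 further: MC1000 strain lacking acrAB efflux and sulA so SOS filamentation is blocked; test concentration not given here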; details: E. coli DRC41 growth, higher = more signal, called active from +8 up or from −8 down
[17] = probe aLefty2 binding to arrayed compounds – biochemical, biotinylated probe, 635/667 nm fluorescence, primary screen (AID 1094); details: small-molecule microarray, higher = more signal;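 further: score merges spot fluorescence near 667 nm with spot signal-to-noise ratio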
[18] = system: Noggin (protein binding on small-molecule microarray); test: small molecules binding Noggin protein – biochemical, 635/667 nm fluorescence, primary screen (AID 1095); details: 635 nm fluorescence, higher = more signal;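 further: score merges 667 nm feature fluorescence with signal to noise over triplicate slides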
[19] = target: Neurogenic locus notch homolog protein 3 (Homo sapiens) (UniProt Q9UM47); test: small molecules binding NOTCH3 protein – biochemical, 635/667 nm fluorescence, primary screen (AID 1096); details: small-molecule microarray, 635 nm fluorescence, higher = more signal
[20] = probe aEGFR binding to arrayed compounds – biochemical, biotinylated probe, 635/667 nm fluorescence, primary screen (AID 1097); details: small-molecule microarray, higher = more signal;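 further: probe is a biotinylated anti-EGFR antibody binding compounds printed on slides; score combines fluorescence near 667 nm and signal to noise of each spot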

Torsin-1A-interacting protein 2 (Homo sapiens), sequence (Q8NFQ8 whole entry, looked up): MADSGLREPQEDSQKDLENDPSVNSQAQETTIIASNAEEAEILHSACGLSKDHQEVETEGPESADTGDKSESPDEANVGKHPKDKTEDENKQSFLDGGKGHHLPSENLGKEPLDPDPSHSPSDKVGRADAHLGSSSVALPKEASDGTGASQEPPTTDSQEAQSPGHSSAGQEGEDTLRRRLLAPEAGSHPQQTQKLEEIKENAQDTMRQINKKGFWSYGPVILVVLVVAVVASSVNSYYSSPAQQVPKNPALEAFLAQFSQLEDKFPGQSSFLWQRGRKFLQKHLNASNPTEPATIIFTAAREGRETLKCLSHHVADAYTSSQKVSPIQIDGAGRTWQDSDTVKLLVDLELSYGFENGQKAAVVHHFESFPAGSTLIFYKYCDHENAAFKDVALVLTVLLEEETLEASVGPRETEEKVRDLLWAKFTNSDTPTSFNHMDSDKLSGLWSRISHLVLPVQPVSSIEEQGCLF
Neurogenic locus notch homolog protein 2 (Homo sapiens), sequence (Q04721 whole entry, looked up, canonical isoform): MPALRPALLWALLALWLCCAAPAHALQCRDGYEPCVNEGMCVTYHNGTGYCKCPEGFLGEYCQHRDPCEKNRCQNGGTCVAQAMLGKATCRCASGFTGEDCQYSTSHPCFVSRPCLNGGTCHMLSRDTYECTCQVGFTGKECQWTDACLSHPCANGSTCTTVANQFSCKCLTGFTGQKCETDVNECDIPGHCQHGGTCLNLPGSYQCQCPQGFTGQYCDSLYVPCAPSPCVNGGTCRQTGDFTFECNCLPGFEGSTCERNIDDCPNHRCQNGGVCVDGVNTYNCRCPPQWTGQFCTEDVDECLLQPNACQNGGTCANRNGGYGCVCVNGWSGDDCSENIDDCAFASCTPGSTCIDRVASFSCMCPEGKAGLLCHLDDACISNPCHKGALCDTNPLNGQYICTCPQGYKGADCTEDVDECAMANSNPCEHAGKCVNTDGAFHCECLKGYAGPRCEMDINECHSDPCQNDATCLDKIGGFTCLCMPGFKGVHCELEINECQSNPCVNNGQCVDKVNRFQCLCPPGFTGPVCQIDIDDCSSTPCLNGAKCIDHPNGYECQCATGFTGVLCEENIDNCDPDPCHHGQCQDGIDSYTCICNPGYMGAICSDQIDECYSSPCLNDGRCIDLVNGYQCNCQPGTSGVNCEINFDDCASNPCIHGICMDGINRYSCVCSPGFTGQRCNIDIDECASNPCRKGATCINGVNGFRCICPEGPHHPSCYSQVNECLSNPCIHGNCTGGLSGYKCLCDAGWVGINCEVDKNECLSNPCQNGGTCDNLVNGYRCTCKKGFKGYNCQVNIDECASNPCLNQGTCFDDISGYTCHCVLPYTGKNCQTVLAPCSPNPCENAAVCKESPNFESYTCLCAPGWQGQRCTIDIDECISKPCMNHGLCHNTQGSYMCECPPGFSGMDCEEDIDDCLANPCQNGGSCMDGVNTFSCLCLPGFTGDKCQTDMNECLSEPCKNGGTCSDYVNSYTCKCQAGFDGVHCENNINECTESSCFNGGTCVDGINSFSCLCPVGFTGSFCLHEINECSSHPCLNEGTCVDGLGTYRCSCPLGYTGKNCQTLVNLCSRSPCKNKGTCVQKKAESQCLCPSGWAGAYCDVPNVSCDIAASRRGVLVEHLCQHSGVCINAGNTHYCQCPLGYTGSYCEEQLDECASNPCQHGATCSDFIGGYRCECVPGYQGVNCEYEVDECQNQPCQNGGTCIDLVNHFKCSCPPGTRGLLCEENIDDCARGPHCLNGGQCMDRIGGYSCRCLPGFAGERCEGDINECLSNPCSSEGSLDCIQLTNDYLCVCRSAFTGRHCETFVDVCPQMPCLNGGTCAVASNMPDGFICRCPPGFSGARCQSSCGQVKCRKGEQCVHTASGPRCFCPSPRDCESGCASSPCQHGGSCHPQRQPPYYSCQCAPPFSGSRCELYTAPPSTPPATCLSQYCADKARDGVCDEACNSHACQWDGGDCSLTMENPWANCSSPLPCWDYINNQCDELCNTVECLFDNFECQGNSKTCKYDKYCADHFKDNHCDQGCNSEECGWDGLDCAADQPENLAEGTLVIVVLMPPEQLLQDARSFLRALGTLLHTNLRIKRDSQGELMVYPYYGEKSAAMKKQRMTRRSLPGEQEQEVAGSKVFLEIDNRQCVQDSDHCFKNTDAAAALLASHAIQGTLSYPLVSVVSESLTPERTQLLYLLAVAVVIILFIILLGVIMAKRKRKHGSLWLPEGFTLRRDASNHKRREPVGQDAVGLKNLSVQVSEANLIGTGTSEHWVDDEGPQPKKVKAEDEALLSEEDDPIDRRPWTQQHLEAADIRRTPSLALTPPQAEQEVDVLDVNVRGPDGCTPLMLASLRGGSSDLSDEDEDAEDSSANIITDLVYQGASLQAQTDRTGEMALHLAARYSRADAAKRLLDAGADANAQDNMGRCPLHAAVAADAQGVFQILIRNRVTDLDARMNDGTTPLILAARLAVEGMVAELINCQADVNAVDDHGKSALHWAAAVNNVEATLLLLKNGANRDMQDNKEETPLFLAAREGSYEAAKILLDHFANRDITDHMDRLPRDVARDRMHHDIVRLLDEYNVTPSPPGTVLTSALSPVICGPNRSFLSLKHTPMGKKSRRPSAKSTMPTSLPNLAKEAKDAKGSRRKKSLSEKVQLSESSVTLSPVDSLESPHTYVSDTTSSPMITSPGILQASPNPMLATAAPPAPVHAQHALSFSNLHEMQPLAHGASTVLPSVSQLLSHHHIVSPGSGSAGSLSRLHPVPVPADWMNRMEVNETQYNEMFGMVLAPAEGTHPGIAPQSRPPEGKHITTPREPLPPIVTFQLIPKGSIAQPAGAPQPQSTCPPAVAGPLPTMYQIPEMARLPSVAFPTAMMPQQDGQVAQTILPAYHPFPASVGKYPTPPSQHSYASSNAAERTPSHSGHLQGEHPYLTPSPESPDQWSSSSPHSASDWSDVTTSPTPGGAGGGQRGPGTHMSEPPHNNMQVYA
Pro-neuregulin-1, membrane-bound isoform (Homo sapiens), sequence (Q02297 whole entry, looked up, the tested form may be a part, canonical isoform): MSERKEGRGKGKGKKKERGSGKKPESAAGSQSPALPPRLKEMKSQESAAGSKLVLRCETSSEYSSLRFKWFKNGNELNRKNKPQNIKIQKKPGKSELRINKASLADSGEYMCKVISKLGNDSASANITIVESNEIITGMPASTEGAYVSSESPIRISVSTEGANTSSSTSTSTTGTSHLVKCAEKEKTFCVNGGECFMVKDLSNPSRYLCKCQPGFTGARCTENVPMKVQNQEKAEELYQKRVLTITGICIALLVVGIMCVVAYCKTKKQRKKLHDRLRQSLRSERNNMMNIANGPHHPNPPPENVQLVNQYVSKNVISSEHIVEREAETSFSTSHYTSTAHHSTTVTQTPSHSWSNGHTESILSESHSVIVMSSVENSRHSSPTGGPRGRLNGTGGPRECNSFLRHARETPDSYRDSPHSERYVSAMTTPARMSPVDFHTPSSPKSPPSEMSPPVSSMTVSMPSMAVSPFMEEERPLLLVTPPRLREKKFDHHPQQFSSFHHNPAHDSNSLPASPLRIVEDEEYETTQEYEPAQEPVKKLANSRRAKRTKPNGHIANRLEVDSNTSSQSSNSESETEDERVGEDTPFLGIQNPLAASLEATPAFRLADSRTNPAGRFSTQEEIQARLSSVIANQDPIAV

| Structure (SMILES) | composite z-score [1] | composite z-score [2] | composite z-score [3] | composite z-score [4] | composite z-score [5] | composite z-score [6] | composite z-score [7] | z-score [8] | composite z-score [9] | composite z-score [10] | composite z-score [11] | z-score [12] | z-score [13] | z-score [14] | composite z-score [15] | z-score [16] | composite z-score [17] | composite z-score [18] | composite z-score [19] | composite z-score [20] |
| --- | --- | --- | --- | --- | --- | --- | --- | --- | --- | --- | --- | --- | --- | --- | --- | --- | --- | --- | --- | --- |
| CC(C)CNC(=O)[C@@]1(c2ccc([N+](=O)[O-])cc2)CC(=O)N(C2CCCCC2)[C@@H]1c1ccc(CO)cc1I | 0.0706 | 0.148 | -0.0728 | -0.186 | 0.421 | 1.14 | 0.734 | -0.35 (inactive) | -0.126 | -0.335 | 0.935 | -0.579 (inactive) | 0.279 (inactive) | -0.143 (inactive) | 1.98 | -0.602 (inactive) | -0.0512 | 0.193 | 0.636 | -0.096 |
| O=C1O[C@@H](c2ccccc2)[C@@H](c2ccccc2)N2[C@@H](c3ccccc3OCCO)[C@]3(C(=O)Nc4ccc(C#CCCO)cc43)[C@@H](C(=O)N3CCN(c4ncccn4)CC3)[C@H]12 | -0.132 | -0.167 | -0.0004 | 0.608 | 1.34 | 1.56 | 1.13 | -2.32 (inactive) | 0.29 | -0.069 | 1.55 | 1.75 (inactive) | -0.631 (inactive) | 3.99 (inactive) | 2.93 | 0.935 (inactive) | -0.0708 | 0.207 | 0.59 | -0.0858 |
| C=CC[C@@]1(C(=O)N2CCCCC2)N=C(c2ccc(OCCCO)cc2)O[C@@H]1c1ccccc1 | 1 | 0.651 | 0.0336 | 0.307 | 0.201 | 1.56 | 1.19 | -1.21 (inactive) | 0.688 | 0.595 | 1.56 | -2.83 (inactive) | -5.65 (inactive) | -1.18 (inactive) | 3.06 | 0.868 (inactive) | 0.361 | 1.14 | 0.5 | 0.0222 |
| C=C(COC)/C(=C/C[C@@H](OC(=O)c1ccncc1)c1cccc(OCCO)c1)c1cnc2ccccc2c1 | 0.234 | 1.99 | 0.0601 | 1.19 | 1.76 | 1.14 | 1.2 | 0.589 (inactive) | 1.47 | 0.251 | 1.55 | -19.8 (active) | -20.6 (active) | -3.52 (inactive) | 2.2 | 0.682 (inactive) | 0.266 | 1.61 | 1.02 | 0.0892 |
| CC(C)(C)OC(=O)CC[C@]1(C(=O)O)N=C(c2ccc(OCCCO)cc2)O[C@H]1c1ccccc1 | -0.161 | -0.0254 | -0.0345 | 0.19 | 0.831 | 0.467 | 1.11 | 1.9 (inactive) | 0.292 | 1.28 | -0.147 | -0.627 (inactive) | -0.573 (inactive) | -1.97 (inactive) | 2.2 | 0.461 (inactive) | -0.0226 | -0.0257 | 0.154 | -0.0485 |
| C=C[C@@H](C)[C@H](OC(=O)Nc1ccc(SC)cc1)c1ccc(OCCO)cc1 | 0.342 | -0.272 | -0.215 | -0.542 | -0.713 | 1.8 | 1.22 | 6.28 (inactive) | -0.375 | -0.0538 | -0.0446 | 0.103 (inactive) | -1.02 (inactive) | -0.32 (inactive) | 0.721 | 1.18 (inactive) | -0.136 | 0.362 | 0.405 | -0.105 |
| CC(C)c1ccc(NN2C(C(O)c3ccco3)C=CC3C(=O)N(c4ccccc4)C(=O)C32)cc1 (stereo not given) | 0.447 | 0.334 | 0.106 | 0.677 | 1.71 | 1.46 | 1.2 | -1.22 (inactive) | 1.34 | -0.0606 | 1.57 | 0.61 (inactive) | 0.431 (inactive) | -0.419 (inactive) | 3.27 | -0.577 (inactive) | 0.0997 | 0.18 | 1.02 | 0.0308 |
| [N-]=[N+]=NCc1ccccc1C[C@@]1(C(=O)N2CCCCC2)N=C(c2ccc(OCCCO)cc2)O[C@@H]1c1ccccc1N=[N+]=[N-] | 0.167 | 0.101 | -0.204 | 0.229 | 1.49 | 1.38 | 1.05 | -3 (inactive) | 0.227 | 0.0505 | 0.422 | -0.64 (inactive) | 0.832 (inactive) | 4.02 (inactive) | 1.73 | 1.17 (inactive) | -0.0591 | 0.244 | 0.923 | 0.0923 |
| C=C1C2CC3C(=C4C(CO[C@@H]4[C@H]4CCCN4S(=O)(=O)c4ccccc4[N+](=O)[O-])C4C(=O)N(C)C(=O)C34)CC2C(=O)N1C (stereo not given in full) | -0.431 | 0.315 | -0.125 | 0.36 | 0.574 | 1.12 | 0.0641 | 0.581 (inactive) | 0.174 | 0.0024 | 0.627 | -0.0815 (inactive) | -4.92 (inactive) | -0.824 (inactive) | 0.303 | -0.509 (inactive) | -0.139 | 0.082 | 0.22 | 0.106 |
| CC[C@@H]1[C@H]2C3C(=O)N(CC)C(=O)C3CC(=O)[C@H]2[C@H](c2ccc(C)cc2)N1S(=O)(=O)c1ccc(C)cc1 (stereo not given in full) | -0.0209 | 0.172 | -0.0878 | 0.457 | 1.44 | 0.519 | 0.57 | -0.319 (inactive) | 0.84 | -0.0296 | 1.09 | 0.0287 (inactive) | 1.15 (inactive) | 1.6 (inactive) | 2.75 | -0.243 (inactive) | -0.203 | 0.712 | 1.12 | -0.0353 |
